Experimental data published in PubChem BioAssay (NCATS).
Records with an inconclusive call do not appear. Active and inactive are the calls of the source. The call rests on the fitted dose curve; in most records, active means well fitted cell-killing curve with a large enough effect; inconclusive means small, poorly fitted or top-dose-only effect, or effect the other way; inactive means no such curve, though single readings can be large or run the other way.

Test: Quantitative High-Throughput drug screen in 47 multiple myeloma cell lines against the NCATS MIPE library collection: OCIMY1_PLB cell viability assay (AID 1918979); further: nearly all actives have a fitted effect of over 35% in size
Conditions: OCI-MY1 myeloma viability, CellTiter-Glo ATP, 48 h; series mostly up to 45.8 µM
Text: PI: Beverly A. Mock Ph.D.
Laboratory of Cancer Biology and Genetics,
Center for Cancer Research, National Cancer Institute,
National Institute of Health, Bethesda, Maryland
Drug resistance and disease progression are common in multiple myeloma (MM) patients, underscoring the need for new therapeutic combinations. […] We hypothesized that effective combinations would reduce MYC expression and enhance p16 activity. […] These preclinical data identify potentially useful drug combinations for evaluation in drug-resistant MM and reveal potential mechanisms of combined drug sensitivity.
Described herein is the primary MIPE qHTS used to cherrypick compounds. Validated compounds were then further tested for potential synergistic activiy.
[1] Peat TJ, Gaikwad SM, Dubois W, Gyabaah-Kessie N, Zhang S, Gorjifard S, Phyo Z, Andres M, Hughitt VK, Simpson RM, Miller MA, Girvin AT, Taylor A, Williams D, D'Antonio N, Zhang Y, Rajagopalan A, Flietner E, Wilson K, Zhang X, Shinn P, Klumpp-Thomas C, McKnight C, Itkin Z, Chen L, Kazandijian D, Zhang J, Michalowski AM, Simmons JK, Keats J, Thomas CJ, Mock BA. Drug combinations identified by high-throughput screening promote cell cycle transition and upregulate Smad pathways in myeloma. Cancer Lett. 2023 Aug 1;568:216284. doi: 10.1016/j.canlet.2023.216284. Epub 2023 Jun 24. PMID: 37356470; PMCID: PMC10408729.
SEQUENCE No. (e.g., 1, 2, 3, etc.); […] (e.g., Cells, Incubation, Reagent, etc.); VALUE and DESCRIPTION.
1; Cells; 5 uL; white, solid bottom 1536-well Greiner assay plate.
2; Compounds; 23 nL; Kalypsis pin tool (Wako USA) equipped with a 1536-well pin head to transfer to the assay plates.
3; Incubation; 48 hours; 37C incubation.
4; Reagent;5uL; CellTiter Glo (Promega).
5; Detector; 425V; Luminescence; Viewlux PerkinElmer.
NOTES (numbers refer to Sequence numbers above)
1. The cell-based screening methods employed in this study were like those previously published. Briefly, the corresponding myeloma cell lines were screened in 1,536-well plates with 500 cells, 5-uL per well for inhibition of cell viability (assessed by measuring ATP levels with CellTiterGlo).
2. NCATS MIPE 4.0 library of approved and investigational drugs were added using the Kalypsis pin tool. Wells treated with DMSO only for 100% viability and media only for 0% viability were used as controls.
3. The assay plates were covered and incubated for 48 hours in a 37C, 5% CO2 incubator with controlled humidity.
4. After 48 hours, CellTilter-GloTM luminescent substrate mix (Promega) reagent was added to the assay plate and plates we incubated for 5 min at room temperature.
5. Signal was measured as median relative luminescence units on a ViewLux (PerkinElmer) multiplate reader.
[1] Heske CM, Davis MI, Baumgart JT, Wilson K, Gormally MV, Chen L, Zhang X, Ceribelli M, Duveau DY, Guha R, Ferrer M, Arnaldez FI, Ji J, Tran HL, Zhang Y, Mendoza A, Helman LJ, Thomas CJ. Matrix Screen Identifies Synergistic Combination of PARP Inhibitors and Nicotinamide Phosphoribosyltransferase (NAMPT) Inhibitors in Ewing Sarcoma. Clin Cancer Res. 2017 Dec 1;23(23):7301-7311. doi: 10.1158/1078-0432.CCR-17-1121. Epub 2017 Sep 12. PMID: 28899971; PMCID: PMC6636827.
Potency means the concentration at half of the fitted maximal effect.

Which Potency does the source give for COc1cc2nccc(Oc3ccc(NC(=O)C4(C(=O)Nc5ccc(F)cc5)CC4)cc3)c2cc1OC here?
The Potency was 26.4 µM (active).

For O=C(O)c1ccc2c(c1)nc(Nc1cccc(Cl)c1)c1ccncc12, which Potency is on record?
The Potency was 18.7 µM (active).

For COc1cc(=C2C=c3ccccc3=N2)[nH]c1=Cc1[nH]c(C)cc1C, which Potency is on record?
Its Potency is 3.72 µM (active).

Which Potency does the source give for O=C(O)c1ccc2cc(-c3ccc(O)c(C45CC6CC(CC(C6)C4)C5)c3)ccc2c1 here?
Its Potency is 16.6 µM (active).

Which Potency does the source give for Cn1c(=O)n(-c2ccc(C(C)(C)C#N)cc2)c2c3cc(-c4cnc5ccccc5c4)ccc3ncc21 here?
The Potency was 0.0662 µM (active).

Which Potency does the source give for C=CC(=O)Nc1cc2c(Nc3ccc(F)c(Cl)c3)ncnc2cc1C#CC(C)(C)N1CCN(C)CC1 here?
The Potency was 4.69 µM (active).

Which Potency does the source give for Clc1cccc(-n2nnnc2NCc2ccccc2Oc2ccccn2)c1Cl here?
The Potency was “inactive”.

With O=C1CCC[C@@H]2[C@H]3CCC[N+]4([O-])CCC[C@@H](CN12)[C@@H]34 (stereo not given in full) as the molecule, how does the Potency read?
The Potency was “inactive”.

Which Potency does the source give for CC(C)[C@H](C(=O)Nc1ccc(C(=O)NO)cc1)c1ccccc1 here?
The Potency was 1.18 µM (active).

Which Potency does the source give for Cc1[nH]nc2ccc(-c3cncc(OC[C@@H](N)Cc4ccccc4)c3)cc12 here?
The Potency was 6.62 µM (active).

With COc1cc(C(=O)N2CCC(N3CCN(C)CC3)CC2)ccc1Nc1ncc2c(n1)N(C)c1ccccc1C(=O)N2C as the molecule, how does the Potency read?
Its Potency is 7.43 µM (active).

With CCOc1ccccc1OCCNC(C)Cc1ccc(OC)c(S(N)(=O)=O)c1 (stereo not given) as the molecule, how does the Potency read?
Its Potency is “inactive”.

For Cn1c2ccccc2c2c3c(c4c5ccccc5n(CCC#N)c4c21)CNC3=O, which Potency is on record?
Its Potency is 14.8 µM (active).

For CC(C)CC(=O)Nc1n[nH]c2c1CN(C(=O)C1CCN(C)CC1)C2(C)C, which Potency is on record?
Its Potency is 16.6 µM (active).

With COc1ccc(OC)c(-c2nnc3ccc(-c4ccc(OC)c(O[C@@H]5CCOC5)c4)nn23)c1 as the molecule, how does the Potency read?
Its Potency is 20.9 µM (active).

Which Potency does the source give for CNC(=O)c1ccc(-c2cnc3ncc(Cc4ccc5ncccc5c4)n3n2)cc1F here?
The Potency was “inactive”.

For O=c1[nH]nc(Sc2ncc([N+](=O)[O-])s2)n1-c1ccc2c(c1)OCCO2, which Potency is on record?
Its Potency is 3.72 µM (active).

With c1cc(-c2cnn3cc(-c4ccc(OCCN5CCCCC5)cc4)cnc23)ccn1 as the molecule, how does the Potency read?
The Potency was 26.4 µM (active).

Which Potency does the source give for CCCCc1nc2cc(C=CC(=O)NO)ccc2n1CCN(CC)CC here?
Its Potency is 1.66 µM (active).

For CC1(C)O[C@@H]2C[C@@H]3[C@H]4C[C@@H](F)C5=CC(=O)C=C[C@]5(C)[C@@]4(F)[C@@H](O)C[C@]3(C)[C@]2(C(=O)CO)O1, which Potency is on record?
Its Potency is “inactive”.

Which Potency does the source give for CC(=O)SC[C@@H](C)C(=O)N1CCC[C@H]1C(=O)N[C@@H](Cc1ccccc1)C(=O)O here?
The Potency was “inactive”.

For COc1cc2c(Oc3ccc(NC(=O)C4(C(=O)Nc5ccc(F)cc5)CC4)cc3F)ccnc2cc1OCCCN1CCOCC1, which Potency is on record?
The Potency was 14.8 µM (active).

Which Potency does the source give for Nc1nc(Nc2ccc(S(N)(=O)=O)cc2)nn1C(=O)c1c(F)cccc1F here?
Its Potency is 13.2 µM (active).

For COC(=O)c1ccc2c(C(=Nc3ccc(N(C)C(=O)CN4CCN(C)CC4)cc3)c3ccccc3)c(O)[nH]c2c1, which Potency is on record?
Its Potency is 10.5 µM (active).

For c1ccc2c(CCNc3ccc(Nc4ccncc4)cc3)c[nH]c2c1, which Potency is on record?
The Potency was “inactive”.

With COc1cc2c(Oc3ccc(-c4cnc(Nc5ccc(F)cc5)n(C)c4=O)cc3F)ccnc2cc1OCCCN1CCOCC1 as the molecule, how does the Potency read?
The Potency was 11.8 µM (active).

Which Potency does the source give for C=CC(=O)Nc1cccc(Oc2nc(Nc3ccc(N4CCN(C)CC4)cc3OC)ncc2Cl)c1 here?
The Potency was 20.9 µM (active).

Which Potency does the source give for COc1ccc(-c2cc3c(C)nc(N)nc3n(C3CCC(OCCO)CC3)c2=O)cn1 (stereo not given) here?
The Potency was 0.0833 µM (active).

For N#CCNC(=O)c1ccc(-c2ccnc(Nc3ccc(N4CCOCC4)cc3)n2)cc1, which Potency is on record?
Its Potency is 23.5 µM (active).

Which Potency does the source give for O=C(C=Cc1cccc(S(=O)(=O)Nc2ccccc2)c1)NO here?
The Potency was 6.79 µM (active).

Which Potency does the source give for Cc1coc2c1C(=O)C(=O)c1c-2ccc2c1CCCC2(C)C here?
Its Potency is 16.6 µM (active).

With CC1=C(CO)C(=O)O[C@@H]([C@@H](C)[C@H]2CC[C@H]3[C@@H]4C[C@H]5O[C@]56[C@@H](O)C=CC(=O)[C@]6(C)[C@@H]4CC[C@]23C)C1 as the molecule, how does the Potency read?
The Potency was 0.118 µM (active).

With Cc1nc2cnc3ccc(C#Cc4cccnc4)cc3c2n1-c1ccc(C(C)(C)C#N)cc1 as the molecule, how does the Potency read?
The Potency was 1.48 µM (active).

With Nc1ccccc1NC(=O)c1ccc(CNC(=O)OCc2cccnc2)cc1 as the molecule, how does the Potency read?
Its Potency is 4.69 µM (active).

With Nc1ncnc2c1c(-c1cccc(OCc3ccccc3)c1)cn2C1CC(CN2CCCC2)C1 (stereo not given) as the molecule, how does the Potency read?
The Potency was 10.5 µM (active).

For CC(C)c1cnn2c(NCc3ccccc3)cc(N[C@@H](CO)[C@H](O)CO)nc12, which Potency is on record?
The Potency was 0.418 µM (active).

For CN(C)Cc1c(C(=O)NCCOc2ccc(C(=O)NO)cc2)oc2ccccc12, which Potency is on record?
The Potency was 1.66 µM (active).

For CC=C1NC(=O)[C@H]2CSSCCC=C[C@H](CC(=O)N[C@H](C(C)C)C(=O)N2)OC(=O)[C@H](C(C)C)NC1=O, which Potency is on record?
The Potency was 0.118 µM (active).

For CN(C)CC(C)(C)CNc1nn2c(-c3ccccc3)nnc2cc1C1CCC1, which Potency is on record?
Its Potency is “inactive”.

Which Potency does the source give for Nc1cc(C(F)(F)F)c(-c2cc(N3CCOCC3)nc(N3CCOCC3)n2)cn1 here?
Its Potency is 0.469 µM (active).
